# Data published in the supplement of paper PMC8728848.
# About 410 targets per protein were measured; listed, in parts, are those with the strongest signals and a random draw of the rest.
# Key:
# Experiment in all cases: glycan array binding signal (z-score within array); higher = stronger binding
# Settings in all cases: glycan notation: IUPAC condensed, linker removed
# [1] = molecular target: Fuc(a1-2)Gal(b1-3)[Fuc(a1-4)]GlcNAc
# In short: (§1)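 The binding signal is a Z-score computed within each array and averaged over linkers. Arrays of the same protein sequence at different concentrations or buffers were also averaged together. Data originate from 3228 arrays in the Consortium for Functional Glycomics database, kept only where the protein sequence was available.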
# [2] = molecular target: Fuc(a1-3)[Gal(b1-4)]Glc6S
# In short: as §1
# [3] = molecular target: Fuc(a1-3)[Gal(b1-4)]GlcNAc(b1-4)Gal(b1-4)[Fuc(a1-3)]GlcNAc
# In short: as §1
# [4] = molecular target: Fuc(a1-3)[Gal3S(b1-4)]Glc6S
# In short: as §1
# [5] = molecular target: Fuc(a1-3)[Gal3S(b1-4)]GlcNAc6S
# In short: as §1
# Gal(a1-6)Glc = molecular target: Gal(a1-6)Glc
# In short: as §1
# Gal(b1-3)Gal = molecular target: Gal(b1-3)Gal
# In short: as §1
# Gal(b1-4)Glc6S = molecular target: Gal(b1-4)Glc6S
# In short: as §1
# [6] = molecular target: Gal(b1-4)GlcNAc(b1-3)Gal(b1-4)[Fuc(a1-3)]GlcNAc(b1-3)Gal(b1-4)[Fuc(a1-3)]GlcNAc
# In short: as §1
# [7] = molecular target: Gal(b1-4)GlcNAc(b1-6)Gal(b1-4)GlcNAc
# In short: as §1
# Gal3S(b1-3)GlcNAc = molecular target: Gal3S(b1-3)GlcNAc
# In short: as §1
# [8] = molecular target: Gal3S(b1-3)[Fuc(a1-4)]GlcNAc
# In short: as §1
# Gal3S6S(b1-4)GlcNAc6S = molecular target: Gal3S6S(b1-4)GlcNAc6S
# In short: as §1
# Gal6S(b1-4)GlcNAc = molecular target: Gal6S(b1-4)GlcNAc
# In short: as §1
# [9] = molecular target: GlcNAc(b1-4)Gal(b1-4)GlcNAc
# In short: as §1
# [10] = molecular target: Man(a1-2)Man(a1-3)[Man(a1-6)]Man(a1-6)[Man(a1-2)Man(a1-3)]Man(b1-4)GlcNAc(b1-4)GlcNAc
# In short: as §1
# [11] = molecular target: Man(a1-3)[Man(a1-6)]Man(a1-6)[Man(a1-3)]Man
# In short: as §1
# [12] = molecular target: Man(a1-3)[Man(a1-6)]Man(b1-4)GlcNAc(b1-4)GlcNAc
# In short: as §1
# [13] = molecular target: Neu5Ac(a2-3)Gal(b1-3)GalNAc
# In short: as §1
# [14] = molecular target: Neu5Ac(a2-3)Gal(b1-3)GalNAc(b1-3)Gal(b1-4)GlcNAc
# In short: as §1
# [15] = molecular target: Neu5Ac(a2-3)Gal(b1-3)GlcNAc
# In short: as §1
# [16] = molecular target: Neu5Ac(a2-3)Gal(b1-3)[Neu5Ac(a2-3)Gal(b1-4)]GlcNAc
# In short: as §1
# [17] = molecular target: Neu5Ac(a2-3)Gal(b1-4)GlcNAc(b1-3)Gal(b1-4)GlcNAc
# In short: as §1
# [18] = molecular target: Neu5Ac(a2-3)Gal(b1-4)[Fuc(a1-3)]GlcNAc6S
# In short: as §1
# [19] = molecular target: Neu5Ac(a2-3)Gal6S(b1-4)[Fuc(a1-3)]GlcNAc
# In short: as §1
# [20] = molecular target: Neu5Ac(a2-3)[GalNAc(b1-4)]Gal(b1-4)Glc
# In short: as §1
# [21] = molecular target: Neu5Ac(a2-8)Neu5Ac(a2-8)Neu5Ac(a2-3)[GalNAc(b1-4)]Gal(b1-4)Glc
# In short: as §1
# [22] = molecular target: Neu5Ac9Ac(a2-6)Gal(b1-4)GlcNAc
# In short: as §1
binder,measurement,setting,value
"L-Selectin (Homo sapiens), P14151 (protein) MIFPWKCQSTQRDLWNIFKLWGWTMLCCDFLAHHGTDCWTYHYSEKPMNWQRARRFCRDNYTDLVAIQNKAEIEYLEKTLPFSRSYYWIGIRKIGGIWTWVGTNKSLTEEAENWGDGEPNNKKNKEDCVEIYIKRNKDAGKWNDDACHKLKAALCYTASCQPWSCSGHGECVEIINNYTCNCDVGYYGPQCQFVIQCEPLEAPELGTMDCTHPLGNFSFSSQCAFSCSEGTNLTGIEETTCGPFGNWSSPEPTCQVIQCEPLSAPDLGIMNCSHPLASFSFTSACTFICSEGTELIGKKKTICESSGIWSNPSPICQKLDKSFSMIKEGDYNPLFIPVAVMVTAFSGLAFIIWLARRLKKGKKSKRSMNDPY",glycan array binding signal (z-score),[1],-0.36
same,glycan array binding signal (z-score),[2],0.137
same,glycan array binding signal (z-score),[3],-0.145
same,glycan array binding signal (z-score),[4],6.9
same,glycan array binding signal (z-score),[5],8.15
same,glycan array binding signal (z-score),Gal(a1-6)Glc,0.48
same,glycan array binding signal (z-score),Gal(b1-3)Gal,-0.315
same,glycan array binding signal (z-score),Gal(b1-4)Glc6S,0.942
same,glycan array binding signal (z-score),[6],-0.38
same,glycan array binding signal (z-score),[7],-0.336
same,glycan array binding signal (z-score),Gal3S(b1-3)GlcNAc,-0.333
same,glycan array binding signal (z-score),[8],3.08
same,glycan array binding signal (z-score),Gal3S6S(b1-4)GlcNAc6S,4.59
same,glycan array binding signal (z-score),Gal6S(b1-4)GlcNAc,-0.078
same,glycan array binding signal (z-score),[9],0.119
same,glycan array binding signal (z-score),[10],-0.024
same,glycan array binding signal (z-score),[11],-0.198
same,glycan array binding signal (z-score),[12],-0.246
same,glycan array binding signal (z-score),[13],0.005
same,glycan array binding signal (z-score),[14],-0.116
same,glycan array binding signal (z-score),[15],-0.147
same,glycan array binding signal (z-score),[16],-0.044
same,glycan array binding signal (z-score),[17],-0.338
same,glycan array binding signal (z-score),[18],9.18
same,glycan array binding signal (z-score),[19],-0.028
same,glycan array binding signal (z-score),[20],-0.363
same,glycan array binding signal (z-score),[21],-0.314
same,glycan array binding signal (z-score),[22],0.073
